Measured values taken from PMC5795388.

Tests used:
Assay in all cases: cross-link between two proteins; cross-linking mass spectrometry
[1] = target: NADH dehydrogenase [ubiquinone] 1 alpha subcomplex subunit 13 (UniProt Q9ERS2)
[2] = target: Cytochrome c oxidase subunit 6C (UniProt Q9CPQ1)
[3] = target: NADH dehydrogenase [ubiquinone] 1 alpha subcomplex subunit 9, mitochondrial (UniProt Q9DC69)
[4] = target: ATP synthase peripheral stalk subunit d, mitochondrial (UniProt Q9DCX2)
[5] = target: ATP synthase F(0) complex subunit g, mitochondrial (UniProt Q9CPQ8)
[6] = target: ATP synthase peripheral stalk subunit OSCP, mitochondrial (UniProt Q9DB20)
[7] = target: Cytochrome b-c1 complex subunit 6, mitochondrial (UniProt P99028)
[8] = target: Cytochrome c oxidase subunit 7B, mitochondrial (UniProt P56393)
[9] = target: Dynamin-like GTPase OPA1, mitochondrial (UniProt P58281)
Protein FAM162A = Protein FAM162A (UniProt Q9D6U8)
[10] = target: Cytochrome b-c1 complex subunit 7 (UniProt Q9D855)
[11] = target: Methylmalonic aciduria type A homolog, mitochondrial (UniProt Q8C7H1)
[12] = target: DnaJ homolog subfamily C member 11 (UniProt Q5U458)
ADP/ATP translocase 1 = ADP/ATP translocase 1 (UniProt P48962)
[13] = target: Cytochrome c oxidase subunit FA4 (UniProt Q62425)
[14] = target: FAST kinase domain-containing protein 2, mitochondrial (UniProt Q922E6)
[15] = target: Methylglutaconyl-CoA hydratase, mitochondrial (UniProt Q9JLZ3)
[16] = target: NADH dehydrogenase [ubiquinone] flavoprotein 1, mitochondrial (UniProt Q91YT0)
[17] = target: Dihydrolipoyllysine-residue succinyltransferase component of 2-oxoglutarate dehydrogenase complex, mitochondrial (UniProt Q9D2G2)
[18] = target: Cytochrome b-c1 complex subunit 9 (UniProt Q8R1I1)
[19] = target: MICOS complex subunit Mic19 (UniProt Q9CRB9)
[20] = target: MICOS complex subunit Mic60 (UniProt Q8CAQ8)
[21] = target: Cytochrome b-c1 complex subunit 1, mitochondrial (UniProt Q9CZ13)
[22] = target: Isocitrate dehydrogenase [NAD] subunit alpha, mitochondrial (UniProt Q9D6R2)
Chain of Isocitrate dehydrogenase [NAD] subunit alpha, mitochondrial (Q9D6R2 whole entry): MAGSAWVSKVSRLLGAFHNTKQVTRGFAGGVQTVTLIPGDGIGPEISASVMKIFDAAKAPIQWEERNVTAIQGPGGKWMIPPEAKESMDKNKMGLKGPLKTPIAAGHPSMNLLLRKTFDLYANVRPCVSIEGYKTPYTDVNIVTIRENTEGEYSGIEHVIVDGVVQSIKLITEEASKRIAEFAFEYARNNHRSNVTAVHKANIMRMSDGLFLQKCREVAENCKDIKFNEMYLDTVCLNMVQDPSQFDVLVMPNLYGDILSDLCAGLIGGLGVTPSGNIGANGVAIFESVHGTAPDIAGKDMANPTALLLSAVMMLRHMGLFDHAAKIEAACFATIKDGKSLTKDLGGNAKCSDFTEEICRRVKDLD

Chain of Cytochrome c oxidase subunit 6C (Q9CPQ1 whole entry): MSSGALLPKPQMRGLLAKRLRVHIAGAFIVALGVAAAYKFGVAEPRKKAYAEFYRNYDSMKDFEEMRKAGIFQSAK
Chain of Protein FAM162A (Q9D6U8 whole entry): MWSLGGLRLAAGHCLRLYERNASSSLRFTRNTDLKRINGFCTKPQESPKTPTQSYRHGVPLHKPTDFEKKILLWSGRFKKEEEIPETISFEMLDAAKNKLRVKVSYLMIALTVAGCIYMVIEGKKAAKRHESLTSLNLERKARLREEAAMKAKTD
Chain of Cytochrome c oxidase subunit FA4 (Q62425 whole entry, the tested form may be a part): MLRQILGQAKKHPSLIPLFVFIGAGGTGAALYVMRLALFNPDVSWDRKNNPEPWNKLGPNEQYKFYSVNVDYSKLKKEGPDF
Chain of Cytochrome c oxidase subunit 7B, mitochondrial (P56393 whole entry): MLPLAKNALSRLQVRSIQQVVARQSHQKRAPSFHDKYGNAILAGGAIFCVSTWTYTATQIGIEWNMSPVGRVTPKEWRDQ
Chain of Cytochrome b-c1 complex subunit 6, mitochondrial (P99028 whole entry, one chain of several): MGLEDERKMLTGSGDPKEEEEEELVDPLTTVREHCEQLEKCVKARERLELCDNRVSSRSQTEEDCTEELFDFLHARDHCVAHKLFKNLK
Chain of Methylmalonic aciduria type A homolog, mitochondrial (Q8C7H1 whole entry): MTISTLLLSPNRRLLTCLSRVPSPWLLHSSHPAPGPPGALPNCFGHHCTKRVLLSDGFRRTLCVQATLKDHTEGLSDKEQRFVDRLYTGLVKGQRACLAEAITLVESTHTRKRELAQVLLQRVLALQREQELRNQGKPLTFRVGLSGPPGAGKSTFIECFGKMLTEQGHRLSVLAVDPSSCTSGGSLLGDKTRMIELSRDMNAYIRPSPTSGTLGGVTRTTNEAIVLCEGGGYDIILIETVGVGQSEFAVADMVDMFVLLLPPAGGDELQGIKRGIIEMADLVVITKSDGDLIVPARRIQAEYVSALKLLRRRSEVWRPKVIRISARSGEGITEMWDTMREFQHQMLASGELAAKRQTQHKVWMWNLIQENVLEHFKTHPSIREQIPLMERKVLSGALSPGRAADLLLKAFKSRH
Chain of FAST kinase domain-containing protein 2, mitochondrial (Q922E6 whole entry, the tested form may be a part): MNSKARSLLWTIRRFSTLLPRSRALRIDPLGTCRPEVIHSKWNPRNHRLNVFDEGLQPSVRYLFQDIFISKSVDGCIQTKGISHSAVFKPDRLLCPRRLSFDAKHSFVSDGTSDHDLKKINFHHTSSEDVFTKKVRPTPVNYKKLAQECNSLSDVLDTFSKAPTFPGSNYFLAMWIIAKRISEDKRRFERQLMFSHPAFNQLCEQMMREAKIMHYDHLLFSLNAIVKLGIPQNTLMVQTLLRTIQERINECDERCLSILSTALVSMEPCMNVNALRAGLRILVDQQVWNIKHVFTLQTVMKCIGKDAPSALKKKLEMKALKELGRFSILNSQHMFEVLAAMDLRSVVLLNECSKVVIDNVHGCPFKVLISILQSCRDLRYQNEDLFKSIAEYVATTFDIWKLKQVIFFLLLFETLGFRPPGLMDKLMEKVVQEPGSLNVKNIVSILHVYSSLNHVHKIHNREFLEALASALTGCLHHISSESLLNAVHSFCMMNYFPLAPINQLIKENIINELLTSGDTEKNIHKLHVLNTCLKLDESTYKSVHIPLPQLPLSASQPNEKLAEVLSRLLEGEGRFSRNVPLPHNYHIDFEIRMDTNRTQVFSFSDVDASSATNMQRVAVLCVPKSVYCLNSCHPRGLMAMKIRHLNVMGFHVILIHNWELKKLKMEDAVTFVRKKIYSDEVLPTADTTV
Chain of MICOS complex subunit Mic19 (Q9CRB9 whole entry, one chain of several): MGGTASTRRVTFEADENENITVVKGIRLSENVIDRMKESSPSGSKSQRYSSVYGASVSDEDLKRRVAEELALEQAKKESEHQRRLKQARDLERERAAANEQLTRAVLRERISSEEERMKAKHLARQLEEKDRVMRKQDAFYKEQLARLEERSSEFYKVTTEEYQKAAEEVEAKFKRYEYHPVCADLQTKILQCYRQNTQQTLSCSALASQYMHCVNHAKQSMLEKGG
Chain of ADP/ATP translocase 1 (P48962 whole entry): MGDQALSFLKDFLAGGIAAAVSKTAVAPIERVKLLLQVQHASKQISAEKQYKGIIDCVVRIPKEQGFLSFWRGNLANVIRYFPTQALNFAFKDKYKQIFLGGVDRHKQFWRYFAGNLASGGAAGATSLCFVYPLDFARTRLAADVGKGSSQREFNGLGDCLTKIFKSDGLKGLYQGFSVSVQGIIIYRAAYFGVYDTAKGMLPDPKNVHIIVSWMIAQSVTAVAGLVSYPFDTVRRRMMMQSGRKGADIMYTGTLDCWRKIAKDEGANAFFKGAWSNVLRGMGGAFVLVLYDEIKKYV
Chain of NADH dehydrogenase [ubiquinone] flavoprotein 1, mitochondrial (Q91YT0 whole entry): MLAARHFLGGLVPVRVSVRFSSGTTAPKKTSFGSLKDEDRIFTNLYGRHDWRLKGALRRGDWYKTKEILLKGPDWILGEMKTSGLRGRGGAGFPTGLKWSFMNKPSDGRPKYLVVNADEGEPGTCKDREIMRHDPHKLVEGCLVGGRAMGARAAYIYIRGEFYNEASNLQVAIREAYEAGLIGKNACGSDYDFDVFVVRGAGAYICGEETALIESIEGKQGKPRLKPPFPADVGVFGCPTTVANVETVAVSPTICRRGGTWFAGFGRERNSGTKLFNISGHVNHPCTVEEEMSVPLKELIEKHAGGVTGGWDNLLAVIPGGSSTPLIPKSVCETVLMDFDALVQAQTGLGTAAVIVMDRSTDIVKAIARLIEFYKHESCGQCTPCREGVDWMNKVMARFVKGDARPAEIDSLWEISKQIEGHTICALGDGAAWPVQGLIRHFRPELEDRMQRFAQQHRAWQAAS
Chain of Cytochrome b-c1 complex subunit 9 (Q8R1I1 whole entry, one chain of several): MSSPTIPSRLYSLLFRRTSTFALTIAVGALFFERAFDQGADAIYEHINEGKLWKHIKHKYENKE
Chain of ATP synthase peripheral stalk subunit OSCP, mitochondrial (Q9DB20 whole entry): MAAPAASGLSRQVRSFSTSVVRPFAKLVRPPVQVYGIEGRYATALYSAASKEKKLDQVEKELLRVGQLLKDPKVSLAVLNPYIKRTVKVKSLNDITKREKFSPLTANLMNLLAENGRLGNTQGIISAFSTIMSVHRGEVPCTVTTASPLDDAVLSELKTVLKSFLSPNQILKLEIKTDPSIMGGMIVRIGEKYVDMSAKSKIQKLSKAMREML
Chain of NADH dehydrogenase [ubiquinone] 1 alpha subcomplex subunit 9, mitochondrial (Q9DC69 whole entry, one chain of several): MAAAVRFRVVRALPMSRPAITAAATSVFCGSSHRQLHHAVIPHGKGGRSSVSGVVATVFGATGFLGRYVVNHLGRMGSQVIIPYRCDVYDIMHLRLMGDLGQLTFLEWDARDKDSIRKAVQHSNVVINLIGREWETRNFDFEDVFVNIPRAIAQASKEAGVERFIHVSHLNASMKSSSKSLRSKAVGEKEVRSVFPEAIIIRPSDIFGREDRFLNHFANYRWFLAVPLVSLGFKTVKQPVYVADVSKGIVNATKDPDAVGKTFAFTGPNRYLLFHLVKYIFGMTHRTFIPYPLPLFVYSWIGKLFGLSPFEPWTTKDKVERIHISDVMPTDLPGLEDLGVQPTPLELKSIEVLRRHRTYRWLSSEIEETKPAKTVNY
Chain of Cytochrome c, somatic, P62897 (P62897 whole entry): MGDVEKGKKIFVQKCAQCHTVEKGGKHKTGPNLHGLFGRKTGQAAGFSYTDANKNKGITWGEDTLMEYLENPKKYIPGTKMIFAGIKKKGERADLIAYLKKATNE
Chain of ATP synthase F(0) complex subunit g, mitochondrial (Q9CPQ8 whole entry, one chain of several): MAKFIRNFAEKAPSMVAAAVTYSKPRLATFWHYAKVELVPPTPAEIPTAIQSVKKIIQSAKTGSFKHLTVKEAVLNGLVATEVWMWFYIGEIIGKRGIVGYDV
Chain of Dynamin-like GTPase OPA1, mitochondrial (P58281 whole entry): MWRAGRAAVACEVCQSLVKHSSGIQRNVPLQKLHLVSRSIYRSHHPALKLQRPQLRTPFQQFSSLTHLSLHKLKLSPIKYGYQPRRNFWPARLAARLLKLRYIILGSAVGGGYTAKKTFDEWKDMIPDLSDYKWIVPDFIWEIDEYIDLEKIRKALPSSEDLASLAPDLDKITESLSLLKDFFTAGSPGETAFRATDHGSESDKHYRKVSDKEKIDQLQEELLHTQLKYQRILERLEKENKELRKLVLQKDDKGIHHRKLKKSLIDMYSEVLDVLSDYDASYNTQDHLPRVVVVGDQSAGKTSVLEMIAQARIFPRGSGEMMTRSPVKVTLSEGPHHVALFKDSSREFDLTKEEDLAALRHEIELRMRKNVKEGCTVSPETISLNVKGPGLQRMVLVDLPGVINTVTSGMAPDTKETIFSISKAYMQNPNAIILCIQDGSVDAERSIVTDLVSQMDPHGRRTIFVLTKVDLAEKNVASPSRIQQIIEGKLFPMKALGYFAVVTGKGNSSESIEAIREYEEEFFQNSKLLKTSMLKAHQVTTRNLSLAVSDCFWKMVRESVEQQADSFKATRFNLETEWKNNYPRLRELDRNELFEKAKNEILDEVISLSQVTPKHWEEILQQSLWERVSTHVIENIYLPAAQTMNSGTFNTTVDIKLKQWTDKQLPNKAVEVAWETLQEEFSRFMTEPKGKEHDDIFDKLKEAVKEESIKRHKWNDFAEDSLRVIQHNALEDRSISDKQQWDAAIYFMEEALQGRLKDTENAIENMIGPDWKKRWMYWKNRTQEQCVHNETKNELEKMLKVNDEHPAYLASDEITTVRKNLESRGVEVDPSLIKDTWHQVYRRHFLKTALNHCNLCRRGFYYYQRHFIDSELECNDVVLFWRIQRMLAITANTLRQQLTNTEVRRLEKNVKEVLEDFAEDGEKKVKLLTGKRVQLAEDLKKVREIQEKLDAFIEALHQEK

Q: “NADH dehydrogenase [ubiquinone] 1 alpha subcomplex subunit 8, Q9DCJ5” was tested. Which “listed as a hit” value [1] did it give?
A: yes

Q: How did the “listed as a hit” value [2] turn out when Cytochrome c, somatic, P62897 was run?
A: yes

Q: “StAR-related lipid transfer protein 7, mitochondrial, Q8R1R3” was tested. Which “listed as a hit” value [3] did it give?
A: yes

Q: Which “listed as a hit” value [4] does the source give for “ATP synthase F(0) complex subunit 8, P03930” here?
A: yes

Q: Which “listed as a hit” value [5] does the source give for ADP/ATP translocase 1, P48962 here?
A: yes

Q: And the “listed as a hit” value [6]?
A: yes

Q: What about the “listed as a hit” value [7] of the same substance?
A: yes

Q: And the “listed as a hit” value [2]?
A: yes

Q: What about the “listed as a hit” value [8] of the same substance?
A: yes

Q: What about the “listed as a hit” value [9] of the same substance?
A: yes

Q: And the “listed as a hit” value (Protein FAM162A)?
A: yes

Q: How did the “listed as a hit” value [10] turn out when Cytochrome b, P00158 was run?
A: yes

Q: Which “listed as a hit” value [11] does the source give for “Methylmalonyl-CoA mutase, mitochondrial, P16332” here?
A: yes

Q: For Metaxin-2, O88441, which “listed as a hit” value [12] is on record?
A: yes

Q: What does the source list for “Cytochrome c oxidase subunit 4 isoform 1, mitochondrial, P19783”?
A: listed as a hit (ADP/ATP translocase 1): yes; listed as a hit [7]: yes; listed as a hit [2]: yes; listed as a hit [8]: yes; listed as a hit [13]: yes; listed as a hit [14]: yes; listed as a hit [15]: yes; listed as a hit [16]: yes

Q: With “2-oxoglutarate dehydrogenase complex component E1, Q60597” as the substance, how does the “listed as a hit” value [17] read?
A: yes

Q: With “Cytochrome c oxidase subunit 7B, mitochondrial, P56393” as the substance, how does the “listed as a hit” value [18] read?
A: yes

Q: What about the “listed as a hit” value [13] of the same substance?
A: yes

Q: MICOS complex subunit Mic27, Q78IK4 was tested. Which “listed as a hit” value [19] did it give?
A: yes

Q: What about the “listed as a hit” value [20] of the same substance?
A: yes

Q: “Aspartate aminotransferase, mitochondrial, P05202” was tested. Which “listed as a hit” value [21] did it give?
A: yes

Q: What about the “listed as a hit” value [22] of the same substance?
A: yes

Q: How did the “listed as a hit” value (Protein FAM162A) turn out when Cytochrome c oxidase subunit 6C, Q9CPQ1 was run?
A: yes
